Experimental data reported in the supplement of paper PMC3414501.
Structures can show the parent of a compound that is named as a salt. A number with no mark means an inactive call.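 Rule for the calls: active = score above 5; some higher scores were not called.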

Tested on: S. cerevisiae SK1 pCDA2-eGFP (USY613), sporulating
Experiment: CDA2-GFP sporulation assay sensitivity score (z-score vs DMSO controls); higher = stronger inhibition of sporulation, active = hit call of the paper

Which “CDA2-GFP sporulation assay sensitivity score” value does the source give for `CN(C)CC[C@@H](c1ccc(Cl)cc1)c1ccccn1` [Dexchlorpheniramine maleate] (stock concentration (mM, diluted 1:100): 7) here?
Its value is 7.64.

How did the “CDA2-GFP sporulation assay sensitivity score” value turn out when `COCC1=C(C(=O)OC(C)OC(=O)OC(C)C)N2C(=O)[C@@H](NC(=O)/C(=N\OC)c3csc(N)n3)[C@H]2SC1` (stereo partly drawn) [Cefpodoxime proxetil] (stock concentration (mM, diluted 1:100): 7.7) was run?
Its value is -0.83.

How did the “CDA2-GFP sporulation assay sensitivity score” value turn out when `CC(C(=O)O)c1ccc(-c2ccccc2)c(F)c1` (stereo not drawn) [Flurbiprofen] (stock concentration (mM, diluted 1:100): 11.4) was run?
Its value is -0.22.

Which “CDA2-GFP sporulation assay sensitivity score” value does the source give for `C[C@@H]1O[C@@H](OC[C@H]2O[C@@H](Oc3c(-c4ccc(O)c(O)c4)oc4cc(O)cc(O)c4c3=O)[C@H](O)[C@@H](O)[C@@H]2O)[C@H](O)[C@H](O)[C@H]1O` [Rutin] (stock concentration (mM, diluted 1:100): 10) here?
The value was -0.59.

`CC(C)Oc1ccc2c(=O)c(-c3ccccc3)coc2c1` [Ipriflavone] (stock concentration (mM, diluted 1:100): 10) was tested. Which “CDA2-GFP sporulation assay sensitivity score” value did it give?
The value was -1.58.

Which “CDA2-GFP sporulation assay sensitivity score” value does the source give for `CC(C)(C)NC(=O)[C@@H]1CN(Cc2cccnc2)CCN1C[C@@H](O)C[C@@H](Cc1ccccc1)C(=O)N[C@H]1c2ccccc2C[C@H]1O` [Indinavir sulphate] (stock concentration (mM, diluted 1:100): 8.6) here?
Its value is -1.29.

`Clc1ccc(CO/N=C(\Cn2ccnc2)c2ccc(Cl)cc2Cl)c(Cl)c1` [Oxiconazole nitrate] (stock concentration (mM, diluted 1:100): 10) was tested. Which “CDA2-GFP sporulation assay sensitivity score” value did it give?
The value was 0.87.

`CC[C@@H]1C(=O)OC[C@@H]1Cc1cncn1C` [Pilocarpine hydrochloride] (stock concentration (mM, diluted 1:100): 10) was tested. Which “CDA2-GFP sporulation assay sensitivity score” value did it give?
The value was 1.83.

For `CC(=O)O[C@]1(C(C)=O)CC[C@H]2[C@@H]3C=C(C)C4=CC(=O)CC[C@]4(C)[C@H]3CC[C@@]21C` [Megestrol acetate] (stock concentration (mM, diluted 1:100): 10), which “CDA2-GFP sporulation assay sensitivity score” value is on record?
The value was 0.75.

With `CN1CCN(c2c(F)cc3c(=O)c(C(=O)O)cn4c3c2SCC4)CC1` [Rufloxacin hydrochloride] (stock concentration (mM, diluted 1:100): 10) as the molecule, how does the “CDA2-GFP sporulation assay sensitivity score” value read?
Its value is -0.17.

For `NC(N)=Nc1nc(CSCC/C(N)=N/S(N)(=O)=O)cs1` [Famotidine] (stock concentration (mM, diluted 1:100): 10), which “CDA2-GFP sporulation assay sensitivity score” value is on record?
Its value is 0.3.

Which “CDA2-GFP sporulation assay sensitivity score” value does the source give for `OCCOCCN1CCN(C2=Nc3ccccc3Sc3ccccc32)CC1` [Quetiapine hemifumarate] (stock concentration (mM, diluted 1:100): 7.7) here?
Its value is 9.6 (active).

Which “CDA2-GFP sporulation assay sensitivity score” value does the source give for `O=c1n(CCCN2CCN(c3cccc(Cl)c3)CC2)nc2ccccn12` [Trazodone hydrochloride] (stock concentration (mM, diluted 1:100): 10) here?
Its value is 5.45.

How did the “CDA2-GFP sporulation assay sensitivity score” value turn out when `O=C1CC[C@@H](C(=O)N2CSC[C@H]2C(=O)O)N1` [Pidotimod] (stock concentration (mM, diluted 1:100): 10) was run?
The value was 0.46.

With `COC(=O)C1=C(C)NC(C)=C(C(=O)OC2CCCN(Cc3ccccc3)C2)C1c1cccc([N+](=O)[O-])c1` (stereo not drawn) [Benidipine hydrochloride] (stock concentration (mM, diluted 1:100): 6) as the molecule, how does the “CDA2-GFP sporulation assay sensitivity score” value read?
The value was 4.32.

With `CC(Oc1c(Cl)cccc1Cl)C1=NCCN1` (stereo not drawn) [Lofexidine hydrochloride] (stock concentration (mM, diluted 1:100): 10) as the molecule, how does the “CDA2-GFP sporulation assay sensitivity score” value read?
The value was 7.06.

Which “CDA2-GFP sporulation assay sensitivity score” value does the source give for `Cc1[nH]c(=O)c(C#N)cc1-c1ccncc1` [Milrinone] (stock concentration (mM, diluted 1:100): 10.1) here?
The value was -1.34.

For `CO[C@H]1/C=C/O[C@@]2(C)Oc3c(C)c(O)c4c(O)c(c5c(nc6cc(C)ccn65)c4c3C2=O)NC(=O)/C(C)=C\C=C\[C@H](C)[C@H](O)[C@@H](C)[C@@H](O)[C@@H](C)[C@H](OC(C)=O)[C@@H]1C` [Rifaximin] (stock concentration (mM, diluted 1:100): 10), which “CDA2-GFP sporulation assay sensitivity score” value is on record?
Its value is 4.99.
